Results published in PubChem BioAssay AID1159580 (chemical genetic matrix, 2015).
“And” between values parts separate entries of the source, which are not always exact repeats. Equal values may be shown once. Hit rate of the full screen: of about 5,500 compounds, about 2,000 (36%) were called active. About 18% were inconclusive and are not listed. Cut-off read from the data, not from the text of the source: active = normalized growth mostly below about 0.91 (no sharp cut-off); inconclusive = no clear call, values can overlap the other calls; inactive = mostly above about 0.92. Some of the results follow.

Assay: chemical genetic growth profiling, strain panel (AID 1159580);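 note: tested at 20 µM; growth read once vehicle control cultures reached saturation at 30 °C; 1 = growth at the plate median or of vehicle wells; lower values mean less growth of the strain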
Settings: S. cerevisiae deletion strains, growth OD

Measured: normalized growth

CCOC(=O)CSC(=S)NCc1ccc(C)cc1
active: locus YAL013W, strain DEP1, stronger effect = lower value 0.822 | locus YBR229C, strain ROT2, stronger effect = lower value 0.866 | locus YCL061C, strain MRC1, stronger effect = lower value 0.907 | locus YDL134C, strain PPH21, stronger effect = lower value 0.0516 | locus YDR150W, strain NUM1, stronger effect = lower value 0.787 | locus YEL061C, strain CIN8, stronger effect = lower value 0.216 | locus YGR078C, strain PAC10, stronger effect = lower value 0.766 | locus YHR030C, strain SLT2, stronger effect = lower value 0.0833 and 0.84 | locus YHR087W, strain rtc3, stronger effect = lower value 0.86 | locus YJR043C, strain POL32, stronger effect = lower value 0.812 | locus YJR075W, strain HOC1, stronger effect = lower value 0.82 | locus YLR039C, strain RIC1, stronger effect = lower value 0.172 | locus YLR058C, strain SHM2 (second series), stronger effect = lower value 0.909 | locus YLR085C, strain ARP6, stronger effect = lower value 0.0735 | locus YLR113W, strain HOG1, stronger effect = lower value 0.76 | locus YLR262C, strain YPT6, stronger effect = lower value 0.111 | locus YML094W, strain GIM5, stronger effect = lower value 0.493 | locus YMR219W, strain ESC1, stronger effect = lower value 0.909 | locus YMR263W, strain SAP30, stronger effect = lower value 0.853 | locus YMR307W, strain GAS1, stronger effect = lower value 0.109 | locus YNL153C, strain GIM3, stronger effect = lower value 0.665 | locus YNL298W, strain CLA4 (second series), stronger effect = lower value 0.0782 | locus YNL322C, strain KRE1, stronger effect = lower value 0.925 | locus YNR030W, strain Alg12, stronger effect = lower value 0.0728 | locus YOL006C, strain TOP1, stronger effect = lower value 0.107 | locus YPL055C, strain LGE1, stronger effect = lower value 0.618 | locus YPL241C, strain CIN2, stronger effect = lower value 0.0682 | locus YPL256C, strain CLN2, stronger effect = lower value 0.825 | locus YPR135W, strain CTF4, stronger effect = lower value 0.148
0.947 (inactive) and 0.839 (active): locus YDL101C, strain DUN1, stronger effect = lower value
inactive: locus YAR019C, strain CDC15, stronger effect = lower value 0.956 | locus YBL105C, strain PKC1, stronger effect = lower value 0.958 | locus YBR135W, strain CKS1, stronger effect = lower value 0.937 | locus YBR136W, strain MEC1, stronger effect = lower value 0.955 | locus YBR160W, strain CDC28, stronger effect = lower value 0.951 | locus YDL017W, strain CDC7, stronger effect = lower value 0.959 | locus YDL028C, strain MPS1, stronger effect = lower value 0.947 | locus YDL108W, strain KIN28, stronger effect = lower value 0.956 | locus YDL132W, strain cdc53, stronger effect = lower value 0.928 | locus YDL214C, strain PRR2, stronger effect = lower value 0.95 | locus YDR052C, strain DBF4, stronger effect = lower value 0.972 | locus YDR054C, strain cdc34, stronger effect = lower value 0.93 | locus YDR226W, strain ADK1, stronger effect = lower value 0.946 | locus YDR477W, strain SNF1, stronger effect = lower value 0.949 | locus YER123W, strain YCK3, stronger effect = lower value 0.933 | locus YER133W, strain GLC7, stronger effect = lower value 0.953 | locus YFL009W, strain cdc4, stronger effect = lower value 0.944 | locus YFL029C, strain CAK1, stronger effect = lower value 0.958 | locus YFR003C, strain YPI1, stronger effect = lower value 0.957 | locus YFR019W, strain FAB1, stronger effect = lower value 0.957 | locus YFR028C, strain CDC14, stronger effect = lower value 0.947 | locus YGR040W, strain KSS1, stronger effect = lower value 0.946 | locus YGR052W, strain FMP48, stronger effect = lower value 1.01 | locus YGR092W, strain DBF2, stronger effect = lower value 0.937 | locus YHR079C, strain IRE1, stronger effect = lower value 0.93 | locus YHR082C, strain KSP1, stronger effect = lower value 0.964 | locus YHR205W, strain SCH9, stronger effect = lower value 0.872 | locus YIL147C, strain SLN1, stronger effect = lower value 0.951 | locus YJL095W, strain BCK1, stronger effect = lower value 0.879 | locus YJL128C, strain PBS2, stronger effect = lower value 0.954 | locus YJL157C, strain FAR1, stronger effect = lower value 0.963 | locus YJL187C, strain SWE1, stronger effect = lower value 0.958 | locus YJR016C, strain ILV3, stronger effect = lower value 0.954 | locus YJR066W, strain TOR1 (second series), stronger effect = lower value 0.989 | locus YJR066W, strain TOR1, stronger effect = lower value 0.957 | locus YKL048C, strain ELM1, stronger effect = lower value 0.944 | locus YKL067W, strain YNK1, stronger effect = lower value 0.95 | locus YKL101W, strain HSL1, stronger effect = lower value 0.955 | locus YKL193C, strain SDS22, stronger effect = lower value 0.948 | locus YKL203C, strain TOR2, stronger effect = lower value 1 | locus YLR133W, strain CKI1, stronger effect = lower value 0.959 | locus YLR403W, strain SFP1, stronger effect = lower value 0.967 | locus YML070W, strain DAK1, stronger effect = lower value 0.949 | locus YMR001C, strain CDC5, stronger effect = lower value 0.946 | locus YMR205C, strain PFK2 (second series), stronger effect = lower value 0.965 | locus YMR277W, strain FCP1, stronger effect = lower value 0.957 | locus YNL006W, strain LST8, stronger effect = lower value 0.959 | locus YNL020C, strain ARK1, stronger effect = lower value 0.948 | locus YNL161W, strain CBK1, stronger effect = lower value 0.953 | locus YNL183C, strain NPR1, stronger effect = lower value 0.912 | locus YNL207W, strain RIO2, stronger effect = lower value 0.953 | locus YNL222W, strain SSU72, stronger effect = lower value 0.956 | locus YNL307C, strain MCK1 (second series), stronger effect = lower value 0.928 | locus YOL078W, strain AVO1, stronger effect = lower value 0.948 | locus YOL136C, strain PFK27, stronger effect = lower value 0.946 | locus YOR061W, strain CKA2, stronger effect = lower value 0.965 | locus YOR119C, strain RIO1, stronger effect = lower value 1.01 | locus YOR231W, strain MKK1, stronger effect = lower value 0.914 | locus YOR329C, strain SCD5, stronger effect = lower value 0.952 | locus YPL031C, strain PHO85, stronger effect = lower value 0.944 | locus YPL153C, strain RAD53, stronger effect = lower value 0.954 | locus YPL204W, strain HRR25, stronger effect = lower value 0.943 | locus YPL209C, strain IPL1, stronger effect = lower value 0.953 | locus YPR025C, strain CCL1, stronger effect = lower value 0.943 | locus YPR106W, strain ISR1, stronger effect = lower value 0.951 | locus YPR111W, strain DBF20, stronger effect = lower value 0.931 | strain NNK1, stronger effect = lower value 0.948 | strain TSCII, stronger effect = lower value 0.949
